An excerpt weighted towards active compounds, which were near 2.7% of everything screened.
SENP6 inh – blocks the human protease SENP6. inhibition, % at 10 µM. 1.8% of 330,000 active. Q9GZR1. AID 2599. Recombinant SENP6 catalytic domain, aminoluciferin luminescence;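 active = inhibition above about 50% at the single tested dose, limit read from the data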
HSP90 refold inh – blocks HSP90-mediated luciferase refolding in reticulocyte lysate; Rabbit reticulocyte lysate, luciferase refolding luminescence, 3 h; inhibition, % at 5.6 µM; 0.91% of 290,000 active;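 active = inhibition above the screen-wide mean plus 3 SD, computed separately per campaign, cut at about 16% in these data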;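 also: inhibitors lower the luminescence because luciferase stays unfolded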
SENP7 inh – SENP7 protease inhibition. 1.5% of 330,000 active. recombinant SENP7, Z-RLRGG-aminoluciferin luminescence, 40 min. Q9BQF6. inhibition, % at 5 µM;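 active = inhibition above about 50% at the single test dose, limit read from the data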
Target sequence (Q9BQF6 706-1050 limits assumed): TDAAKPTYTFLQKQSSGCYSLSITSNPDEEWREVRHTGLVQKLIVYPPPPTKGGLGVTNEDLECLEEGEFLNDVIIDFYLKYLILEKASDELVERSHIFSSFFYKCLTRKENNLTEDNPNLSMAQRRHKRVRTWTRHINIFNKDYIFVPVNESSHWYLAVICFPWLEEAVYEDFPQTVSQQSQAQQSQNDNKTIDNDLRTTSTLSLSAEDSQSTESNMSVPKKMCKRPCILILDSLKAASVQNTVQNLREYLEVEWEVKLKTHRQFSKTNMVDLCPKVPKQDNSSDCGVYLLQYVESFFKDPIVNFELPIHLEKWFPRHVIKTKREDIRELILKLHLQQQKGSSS
SENP8 block-1 – SENP8 protease inhibition. Q96LD8. purified SENP8, Z-RLRGG-aminoluciferin cleavage, luminescence. inhibition, % at 10 µM. 1.2% of 330,000 active; in the data active = inhibition above about 50%
SENP8 block-2 – SENP8 (human) protease inhibition. 0.64% of 360,000 active. recombinant SENP8, Nedd8 substrate fluorescence. Q96LD8. inhibition, % at 20 µM; in the data active = inhibition mostly above about 40%, no sharp cut-off; inactive = mostly below about 27%
SENP8 confirm – confirmation of human SENP8 protease inhibitors; inhibition, % at 12.5 µM; Recombinant SENP8, Z-RLRGG-aminoluciferin luminescence, 60 min; 40% of 6,200 active; shares compounds with SENP7 inh; AID 488912;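 active = mean inhibition across replicates above about 50%, limit read from the data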
SENP6 confirm – confirmation of human SENP6 protease inhibitors; shares compounds with SENP7 inh; recombinant SENP6, Z-RLRGG-aminoluciferin luminescence; inhibition, % at 12.5 µM; 58% of 6,200 active; AID 488915
SENP7 conf – human SENP7 inhibition, confirmed; 69% of 6,200 active; recombinant SENP7, Z-RLRGG-aminoluciferin luminescence, 40 min; shares compounds with SENP7 inh; inhibition, % at 12.5 µM; AID 488917
Casp3 select – caspase-3 inhibition (SENP selectivity assay). purified caspase-3, Z-DEVD-aminoluciferin luminescence, 60 min. inhibition, % at 12.5 µM. 60% of 6,200 active. shares compounds with SENP7 inh;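 active = mean inhibition above about 50%, limit read from the data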
Target sequence (P42574 28-227 limits assumed): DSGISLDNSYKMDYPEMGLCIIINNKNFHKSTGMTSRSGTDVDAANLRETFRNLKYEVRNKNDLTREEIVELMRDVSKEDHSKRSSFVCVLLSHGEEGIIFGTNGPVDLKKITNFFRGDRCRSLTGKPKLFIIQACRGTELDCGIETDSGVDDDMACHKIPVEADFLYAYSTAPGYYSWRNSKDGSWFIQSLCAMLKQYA
SENP luc ctr – counter-screen for SENP inhibitors: luminescence interference; shares compounds with SENP7 inh; AID 488919; Pre-incubated SENP8/Z-RLRGG-aminoluciferin, luciferase luminescence interference; inhibition, % at 12.5 µM; 39% of 6,200 active;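 active = mean inhibition above about 50% when retested at one dose, limit read from the data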
A number is an active result; 0 = inactive; - = no result given.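 The calls were made as follows, unless noted: active = mean inhibition above about 50% in the one-dose retest (limit read from the data); inactive = the rest.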

SMILES | SENP6 inh | HSP90 refold inh | SENP7 inh | SENP8 block-1 | SENP8 block-2 | SENP8 confirm | SENP6 confirm | SENP7 conf | Casp3 select | SENP luc ctr
Cc1cccc(Nc2nc(-c3ccccn3)cs2)n1 | 76.4 | 0 | 79.1 | 70.3 | 0 | 0 | 78.1 | 95.0 | 73.8 | 86.5
O=C(c1ccc(Cl)s1)N1CCc2ccccc21 | 89 | 0 | 89 | 81 | 0 | 54 | 68 | 81 | 80 | 54
Fc1ccc(/C=C/c2nnc(-c3cccs3)o2)cc1 | 61 | 0 | 67 | 0 | 0 | 0 | 0 | 0 | 0 | 0
Cc1ccc(C(=O)Nc2ccc([N+](=O)[O-])cn2)o1 | 53 | 0 | 0 | 0 | 0 | 0 | 0 | 72 | 77 | 0
CCOc1ccc2nc(NC(=O)Nc3ccccc3)sc2c1 | 0 | 0 | 0 | 0 | 0 | - | - | - | - | -
Cc1cc(C)nc(NNS(=O)(=O)c2ccc(Cl)cc2)n1 | 0 | - | 0 | 0 | 0 | - | - | - | - | -
COc1ccc(C(=O)Nc2cccc(-c3ccc4nncn4n3)c2)cc1 | 0 | 0 | 0 | 0 | 0 | - | - | - | - | -
CCN(CCn1cccn1)C(=O)CCc1nnc(-c2ccccc2)o1 | 0 | 0 | 0 | 0 | 0 | - | - | - | - | -
CC1(C)CNC(=O)c2sc(NC(=O)c3ccccc3)nc2C1 | 0 | 0 | 0 | 0 | 0 | - | - | - | - | -
CCN(CC)c1ccc(N=Nc2nn(C)c(C)c2[N+](=O)[O-])cc1 | 78 | 0 | 63 | 54 | 0 | 0 | 0 | 0 | 0 | 0
Cc1nc(-c2coc3cc(C)c(N=O)c(O)c3/c2=N\N)cs1 | 0 | 0 | 0 | 0 | 0 | - | - | - | - | -
Cc1ccc(/C=C/c2nnc(-c3cccs3)o2)cc1 | 91 | 0 | 0 | 86 | 0 | 0 | 0 | 67 | 0 | 0
COc1ccc(/C=N/N2CCN(c3ccc(Cl)cc3)CC2)cc1O | 0 | 0 | 0 | 0 | 0 | - | - | - | - | -
O=C(NCCc1ccc(Cl)cc1)c1cc2ccccn2n1 | 0 | 0 | 0 | 0 | 0 | - | - | - | - | -
COc1ccc(/C=N/Nc2nncc3ccccc23)c(OC)c1 | 76.6 | 0 | 77.9 | 64.5 | 0 | 0 | 72.9 | 0 | 0 | 0
Cc1ccc(NC(=O)c2ccc3nsnc3c2)c(Cl)c1 | 62 | 0 | 81 | 0 | 0 | 0 | 0 | 0 | 0 | 0
S=C1NC(c2ccccc2)=NCN1c1ccccc1 | 0 | 0 | 0 | 0 | 0 | - | - | - | - | -
CC(=O)c1ccc(-c2ccc(C(=O)NCC(c3ccco3)N(C)C)o2)cc1 (configuration not stated) | 0 | - | 0 | 0 | 0 | - | - | - | - | -
O=C1OCCC1Sc1nnc(-c2ccccc2)o1 (configuration not stated) | 0 | 0 | 0 | 0 | 0 | - | - | - | - | -
O=C1CSC2=NCN(c3ccc4c(c3)OCO4)CN12 | 0 | 0 | 0 | 0 | 0 | - | - | - | - | -
CCN=c1scc(-c2ccc(F)cc2)n1/N=C/c1ccccn1 | 0 | 0 | 0 | 0 | 0 | - | - | - | - | -
CCCCc1ccc(S(=O)(=O)NC2CCS(=O)(=O)C2)cc1 (configuration not stated) | 0 | 0 | 0 | 0 | 0 | - | - | - | - | -
O=C(O)c1ccc(COc2cccc(CO)c2)cc1 | 74 | 0 | 86 | 64 | 0 | 0 | 70 | 93 | 93 | 74
CCc1ccc(-c2nc(CCl)cs2)cc1 | 74 | 0 | 64 | 56 | 0 | 0 | 84 | 96 | 69 | 0
CC1CCCCN1S(=O)(=O)c1ccc(C(=O)Nc2sccc2C(N)=O)cc1 (configuration not stated) | 83 | 0 | 79 | 86 | 0 | 87 | 88 | 97 | 74 | 0
SMILES | SENP6 inh | HSP90 refold inh | SENP7 inh | SENP8 block-1 | SENP8 block-2 | SENP8 confirm | SENP6 confirm | SENP7 conf | Casp3 select | SENP luc ctr
O=C1c2cccnc2-c2ncccc21 | 0 | 0 | 0 | 0 | 0 | - | - | - | - | -
COc1ccc(CNC(=O)c2c(C)oc3c2C(=O)c2ccccc2C3=O)cc1 | 66 | 0 | 0 | 0 | 64 | 0 | 61 | 0 | 70 | 0
CCC(=O)Nc1nc(C)c(-c2csc(Nc3ccc(S(=O)(=O)Nc4cc(C)on4)cc3)n2)s1 | - | 0 | - | - | - | - | - | - | - | -
Cc1ccc(S(=O)(=O)NCCC(=O)N2CCCCCC2)cc1 | 0 | - | 0 | 0 | 0 | - | - | - | - | -
COc1ccc2c(c1)CCc1sc(NC(=O)c3ccco3)nc1-2 | 0 | 0 | 0 | 0 | 0 | - | - | - | - | -
COC(=O)c1ccc(NC(=O)Nc2cccc(F)c2)cc1 | 88 | 0 | 90 | 79 | 0 | 75 | 75 | 96 | 69 | 0
Cc1cc(C)n(CCc2nc(-c3ccc(-c4ccccc4)cc3)cs2)n1 | 83.1 | 0 | 79.5 | 0 | 0 | 0 | 0 | 68.0 | 0 | 0
COc1ccc2nc(NC(=O)c3cnccn3)sc2c1 | 0 | 0 | 76 | 0 | 0 | 0 | 0 | 82 | 80 | 0
O=Cc1cn(CC(=O)Nc2ccc3c(c2)OCO3)c2ccccc12 | 0 | 0 | 0 | 0 | 0 | - | - | - | - | -
COc1ccccc1NC(=O)Nc1cccc(C(=O)O)c1 | 60.4 | 0 | 0 | 0 | 0 | 55.7 | 51.8 | 80.4 | 77.1 | 63.0
COC/C=C/C1=CC2=CC(=O)C(C)(OC(=O)c3cnc4ccccc4n3)C(=O)C2=CN1Cc1ccc(OC)cc1 (configuration not stated) | 0 | - | 0 | 0 | 0 | - | - | - | - | -
Cc1occc1C(=O)Nc1ccc(OCc2ccccc2)cc1 | 98 | 0 | 100 | 96 | 0 | 90 | 100 | 104 | 99 | 73
FC(F)(F)c1ccc(-c2nc3ccccc3s2)cc1 | - | - | - | - | 0 | - | - | - | - | -
O=C(/C=C/c1ccccc1)NCC(=O)N/N=C/c1cccs1 | 0 | 0 | 0 | 0 | 0 | - | - | - | - | -
Cc1nc(N=Nc2ccc(O)cc2)n[nH]1 | 75 | 0 | 58 | 0 | 0 | 58 | 53 | 86 | 87 | 63
Oc1ccc(-c2csc(Nc3ccccn3)n2)cc1O | 87 | 0 | 0 | 61 | 0 | 78 | 79 | 92 | 0 | 81
Oc1c(Br)cc(Br)cc1C=Nc1cccnc1 | 55 | 0 | 0 | 0 | 0 | 0 | 0 | 0 | 0 | 0
C/C(=N/NC(=O)c1ccc(C(C)(C)C)cc1)c1ccccn1 | 0 | - | 0 | 0 | 0 | - | - | - | - | -
CCn1c(SCC(=O)Nc2cccc(NC(=O)c3ccco3)c2)nnc1-c1cccs1 | 0 | 0 | 0 | 0 | 0 | - | - | - | - | -
Cc1ccccc1Nc1nc(NCc2ccco2)c2ccccc2n1 | 0 | 0 | 0 | 0 | 0 | - | - | - | - | -
COc1ccc(/C=N/N2CCN(c3ccccc3OC)CC2)cc1Br | 59.4 | 0 | 0 | 0 | 0 | 0 | 0 | 76.2 | 0 | 0
Cc1ccc(Cn2ccsc2=NC(=O)COC(=O)c2ccc(O)cc2O)cc1 | 74 | 0 | 0 | 0 | 0 | 57 | 55 | 79 | 0 | 0
Cc1ccc(-c2cc3c(N=O)c4ccccc4c-3n[nH]2)cc1 | 99.8 | 58.4 | 100.6 | 0 | 0 | 0 | 0 | 0 | 54.8 | 0
O=C(O)CSCC(=O)Nc1ccc(-c2nc3ccccc3s2)cc1 | 94 | 0 | 92 | 92 | 0 | 96 | 96 | 101 | 96 | 96

Screening data deposited in PubChem BioAssay by several laboratories.
